TGFb inhibitor: inhibitors of TGF-b signaling; AID 588855; 410,000 tested, 1.2% active; Potency, µM (highest dose often 46.1 µM), for inactives: at the top dose activity, negative = inhibition, usual class: inhibitors; HepG2 CAGA-GFP TGF-b/SMAD3 reporter, GFP fluorescence, 18 h; TGF-beta stimulated, 500 pg/mL final; also: potency is read from the fitted curve at half-maximal effect; % is scaled to controls: 0 for no effect and ±100 for the full control effect; nearly all actives have a fitted effect of over 65% in size
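HEPG2 CAGA-GFP reporter cells (1000/well, DMEM with 1% FBS) received compounds, then recombinant TGF-beta at 500 pg/mL final for 18 hours at 37 degrees C. Per-cell GFP summed per well was normalised to unstimulated and stimulated DMSO controls before curve fitting.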
IL1B secr inh: inflammasome signaling inhibition, IL-1 beta readout; THP-1 LPS/ATP IL-1B secretion, AlphaLISA, 16 h; active compounds read low; AID 743279; activity change, % at 57.5 µM; 360,000 tested, 4.7% active; in the data active = activity change below about -50%; inconclusive = mostly about -30% to -49%; also: % is scaled to controls: 0 for no effect and ±100 for the full control effect
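THP-1 cells pretreated 1 hr with compounds (up to 57.5 uM final), then stimulated with LPS (250 ng/mL final) plus ATP (1.25 mM final); secreted IL-1B measured by AlphaLISA after 16 hr, decreased signal indicating inhibition.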
HepG2 viability: HepG2 cytotoxicity, counter-screen for TGF-b inhibitors. Potency, µM (doses to about 46.1 µM), for the others: at the highest dose activity change, negative = cytotoxicity, most hits filed as cytotoxic. 410,000 tested, 0.76% active. AID 588856. HepG2 CAGA-GFP viability, ATP luminescence, 18 h; also: potency is read from the fitted curve at half-maximal effect
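CellTiter-Glo luminescence gave cytotoxicity after 18 hours at 37 degrees C. The cells were HepG2 CAGA-GFP in 1% FBS DMEM, stimulated with 500 pg/mL TGF-beta after compound addition. %Activity was normalised to no-cell wells (complete cell-killing) and DMSO (no toxicity), and curves were fitted and classified.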
TDP1 cell noCPT: qHTS for Inhibitors of human tyrosyl-DNA phosphodiesterase 1 (TDP1): qHTS in cells in absence of CPT | Potency, µM (series often up to 46.2 µM), without a hit: at the top dose activity change, negative = growth inhibition, usual class: inhibitors | DT40 Tdp1-/- hTDP1 cells, no CPT, ATP luminescence, 48 h | 420,000 tested, 15% active; also: potency is read from the fitted curve at half-maximal effect; % is scaled to controls: 0 for no effect and ±100 for the full control effect; nearly all actives have a fitted effect of over 55% in size
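DT40 Tdp1-/-;hTDP1 cells, no CPT (DMSO vehicle only), 400 cells/well; compounds pin-transferred; ≥48 hr, 37 °C; CellTiter-Glo 30 min RT dark, luminescence read.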
TDP1 inh: blocks human tyrosyl-DNA phosphodiesterase 1 | Q9NUW8 | Potency, µM (top dose mostly 130 µM), for the others: at the highest dose activity change, negative = inhibition, usual class: inhibitors | AID 485290 | 350,000 tested, 0.28% active | recombinant TDP1, AlphaScreen DNA substrate cleavage; also: potency is read from the fitted curve at half-maximal effect; % is scaled to controls: 0 for no effect and ±100 for the full control effect; nearly all actives have a fitted effect of over 40% in size
Target sequence (Q9NUW8 whole entry, looked up): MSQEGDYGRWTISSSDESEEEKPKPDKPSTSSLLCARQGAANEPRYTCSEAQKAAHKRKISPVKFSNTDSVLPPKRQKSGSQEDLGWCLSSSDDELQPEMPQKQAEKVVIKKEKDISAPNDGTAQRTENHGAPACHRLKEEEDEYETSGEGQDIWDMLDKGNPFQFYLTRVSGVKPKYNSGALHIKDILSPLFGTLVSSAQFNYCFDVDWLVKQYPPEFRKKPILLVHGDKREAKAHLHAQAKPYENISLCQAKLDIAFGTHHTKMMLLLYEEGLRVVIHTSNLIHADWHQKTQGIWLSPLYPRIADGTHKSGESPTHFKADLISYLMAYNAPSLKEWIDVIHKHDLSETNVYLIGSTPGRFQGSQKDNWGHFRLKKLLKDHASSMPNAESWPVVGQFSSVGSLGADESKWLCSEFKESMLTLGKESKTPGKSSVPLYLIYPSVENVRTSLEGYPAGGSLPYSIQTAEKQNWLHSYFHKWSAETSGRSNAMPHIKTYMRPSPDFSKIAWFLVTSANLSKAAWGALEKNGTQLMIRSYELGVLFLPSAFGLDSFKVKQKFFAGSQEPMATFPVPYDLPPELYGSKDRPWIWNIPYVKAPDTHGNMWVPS
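Tdp1 1 nM final; 15 min RT w/ cpd; substrate 15 nM, 5 min; beads 10 ug/ml, 10 min; AlphaScreen read. Neg ctrl: no enzyme.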
DT40 TDP1 CPT: DT40-hTDP1 cell growth loss with CPT; chicken DT40 Tdp1-/-;hTDP1 cells + 20 nM CPT, ATP luminescence, 48 h; Potency, µM (titrated, usually from 46.2 µM), inactives show at the top dose activity change, negative = growth inhibition, most hits filed as inhibitors; 420,000 tested, 12% active; AID 686979; also: potency is read from the fitted curve at half-maximal effect; % is scaled to controls: 0 for no effect and ±100 for the full control effect; nearly all actives have a fitted effect of over 55% in size
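Chicken DT40 Tdp1-/- cells complemented with human TDP1, 400 cells/well, exposed to compounds plus 20 nM camptothecin for at least 48 h at 37 C; viability read as ATP content by CellTiter-Glo luminescence.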
Active calls of the source: *; ? = inconclusive; . = no result given; [ ] = remark or other dose. The list is not random: actives were taken first. Their share in the collection is about 18%. Unless noted, calls follow the shape of the dose curve; as a rule, active = well fitted curve in the direction sought with a large enough effect; inconclusive = small, poorly fitted or top-dose-only effect, or another doubt; inactive = no such curve, though single readings can be large; an effect the other way counts as inactive or inconclusive.

SMILES	TGFb inhibitor	IL1B secr inh	HepG2 viability	TDP1 cell noCPT	TDP1 inh	DT40 TDP1 CPT
COc1ccc(CCn2c(-c3ccco3)nc3nc4ccccc4nc32)cc1	29%	-22	-26%	10µM*	9%	16µM*
Cc1cccn2c(=O)c3cc(C(=O)N4c5ccccc5CC4C)n(C)c3nc12 (stereo unspecified)	18%	58	-11%	16µM*	2%	18µM*
CC(C)NC(=O)Nc1cccc2c1O[C@H](CN(C)C(=O)Nc1ccc(C(F)(F)F)cc1)[C@@H](C)CN([C@H](C)CO)C2=O	-4%	?	-15%	-16%	0%	-11%
Cc1c(C(=O)N2CCOCC2)sc2nc(-c3ccccc3)cn12	8%	0	8%	-17%	2%	1%
Cc1cc(S(=O)(=O)N2CCC3(CC2)OCCN3S(=O)(=O)c2cccs2)ccc1F	1%	-10	7%	-29%	-3%[0.505 µM]	-24%
Cc1ccc(S(=O)(=O)N2CCCCC2)cc1NC(=O)c1cncc(Br)c1	0%	-3	3%	?	7%	?
C=CCN(c1ccc(C(=O)Nc2ccc(NC(C)=O)cc2)cc1)S(C)(=O)=O	-1%	28	-4%	23µM*	3%	?
Cc1ccc(NC(=O)CN(C)C(=O)c2cc(-c3cccs3)nn2-c2ccccc2)cc1	?	-52*	-8%	?	2%	?
C/C=C(/C)C(=O)Nc1cccc(C2=NOC3(C2)C[C@H](C(N)=O)N(C(=O)COc2ccc(Cl)cc2)C3)c1 (stereo partly specified)	-5%	-19	-2%	?	0%	?
COC(=O)C1(CC2CC(c3ccccc3)=NO2)CCN(C(=O)OC(C)(C)C)CC1 (stereo unspecified)	-17%	-9	-15%	21µM*	.	?
CC1CCCN(C(C(=O)NC2CCCCC2)c2cc3c(cc2[N+](=O)[O-])OCO3)C1 (stereo unspecified)	-2%	-59*	-6%	?	2%	?
O=S(=O)(NC1CCCCC1N1CCCCC1)c1ccccc1 (stereo unspecified)	-4%	-7	4%	10%	.	2%
C=C(C)CC(C)(C)C	.	.	.	.	6%	.
Cc1ccc(Cn2cc(S(=O)(=O)c3ccc(Cl)cc3)c(=O)c3cc(F)ccc32)cc1	-17%	-10	3%	7.3µM*	-3%	-28%
CC1(C(=O)Nc2ccc(Cl)cc2)Cc2c(-c3cccc(C(N)=O)c3)ccnc2O1 (stereo unspecified)	-3%	0	-54%	5.8µM*	.	3.7µM*
CCOC(=O)C1=C(C)NC(=O)NC1c1cn(-c2ccccc2)nc1-c1ccc(OC(C)C)cc1 (stereo unspecified)	?	.	-21%	16µM*	.	?
O=C1CCCN1CCC12CC3CC(CC(C3)C1)C2	-1%	78	-16%	21µM*	.	?
CN(CC(=O)NCCc1ccc(S(N)(=O)=O)cc1)Cc1ccc(Cl)cc1Cl	?	-13	-34%	?	4%	-26%
COc1cccc(-c2cc(C(=O)NCC3CCCO3)c3ccccc3n2)c1 (stereo unspecified)	-13%	24	8%	18µM*	2%	-19%
Cc1nc(N2CCN(C(=O)c3ccco3)CC2)c2c3c(sc2n1)CCC3	?	?	-37%	12µM*	8%	16µM*
O=S1(=O)CC(N2CCCCC2)CN1CCc1ccccc1 (stereo unspecified)	1%	28	-3%	-23%	.	?
Cc1ccc(-c2nn(-c3ccccc3)cc2C(=O)NCCCN2CCOCC2)cc1	-3%	15	-27%	?	5%	-6%
Cc1ccc(-n2nc3c(=O)n(CC(=O)NCCC(C)C)nc(C)c3c2C)cc1	-18%	.	-12%	3%	6%	-6%
O=C(Nc1ccc2oc(-c3ccccc3)nc2c1)c1ccncc1	14%	-6	0%	12µM*	-2%	16µM*
COc1ccccc1NC(=O)Cc1nn(C)c(=O)c2ccccc12	-1%	3	-11%	8.2µM*	-3%	16µM*
O=C(Nc1ccccc1F)Nc1ccccc1F	-3%	4	-22%	-21%	1%	?
COc1ccc(-c2cc3nc(C)c(CCC(=O)N4CCN(c5ccccc5F)CC4)c(C)n3n2)c(OC)c1	-1%	.	-13%	29µM*	5%	?

Screening data as filed in PubChem BioAssay.
